# Test results published in the supplement of paper PMC6555819.
# How the values were obtained:
# Experiment in all cases: PBM binding z-score (relative to random genomic background probes); higher = stronger binding; sequences stand for … in GC…GCGATTGACAGCGTAGAATGAAGG
# [1] = tested on: FXR:RXRa (NR concentration 270 nM, RXRa partner concentration 90 nM)
# Method in brief: (§1)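 Binding z-scores take random background probes as their reference. They come from custom Agilent 4×180K protein-binding microarrays incubated 1 h with ligand-free nuclear receptor dimers, with antibodies against each partner (one per run) detecting binding. Scanned fluorescence was regression-normalized.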
# [2] = tested on: LXRa:RXRa (NR concentration 270 nM, RXRa partner concentration 90 nM)
# Method in brief: as §1
# [3] = tested on: LXRa homodimer (NR concentration 270 nM)
# Method in brief: as §1
# [4] = tested on: LXRb:RXRa (NR concentration 270 nM, RXRa partner concentration 90 nM)
# Method in brief: as §1
# [5] = tested on: LXRb homodimer (NR concentration 270 nM)
# Method in brief: as §1
# [6] = tested on: PPARa:RXRa (NR concentration 270 nM, RXRa partner concentration 90 nM)
# Method in brief: as §1
# [7] = tested on: PPARg:RXRa (NR concentration 180 nM, RXRa partner concentration 90 nM)
# Method in brief: as §1
# [8] = tested on: PPARg:RXRa 270nM:90nM, anti-RXR (NR concentration 270 nM, RXRa partner concentration 90 nM)
# Method in brief: as §1
# [9] = tested on: PPARg:RXRa 30nM:10nM, anti-RXR (NR concentration 30 nM, RXRa partner concentration 10 nM)
# Method in brief: as §1
# [10] = tested on: PPARg:RXRa 90nM:30nM, anti-RXR (NR concentration 90 nM, RXRa partner concentration 30 nM)
# Method in brief: as §1
# [11] = tested on: PPARg:RXRa DBDmut IVT, anti-RXR (DBD mutation: RXRa K156A/R161A, NR concentration 270 nM, RXRa partner concentration 90 nM)
# Method in brief: as §1
# [12] = tested on: PPARg:RXRa IVT, anti-PPARg (NR concentration 270 nM, RXRa partner concentration 90 nM)
# Method in brief: as §1
# [13] = tested on: PPARg DBDmut:RXRa IVT, anti-PPARg (DBD mutation: PPARg1 K132A/R137A, NR concentration 270 nM, RXRa partner concentration 90 nM)
# Method in brief: as §1
# [14] = tested on: PPARg DBDmut IVT, anti-PPARg (DBD mutation: PPARg1 K132A/R137A, NR concentration 270 nM)
# Method in brief: as §1
# [15] = tested on: PPARg homodimer (NR concentration 180 nM)
# Method in brief: as §1
# [16] = tested on: PXR:RXRa (NR concentration 270 nM, RXRa partner concentration 90 nM)
# Method in brief: as §1
# [17] = tested on: PXR homodimer (NR concentration 270 nM)
# Method in brief: as §1
# [18] = tested on: RARa:RXR (NR concentration 270 nM, RXRa partner concentration 90 nM)
# Method in brief: as §1
# [19] = tested on: RARa homodimer (NR concentration 270 nM)
# Method in brief: as §1
# [20] = tested on: RARb:RXRa (NR concentration 270 nM, RXRa partner concentration 90 nM)
# Method in brief: as §1
Sequence,PBM binding z-score [1],PBM binding z-score [2],PBM binding z-score [3],PBM binding z-score [4],PBM binding z-score [5],PBM binding z-score [6],PBM binding z-score [7],PBM binding z-score [8],PBM binding z-score [9],PBM binding z-score [10],PBM binding z-score [11],PBM binding z-score [12],PBM binding z-score [13],PBM binding z-score [14],PBM binding z-score [15],PBM binding z-score [16],PBM binding z-score [17],PBM binding z-score [18],PBM binding z-score [19],PBM binding z-score [20]
ACTAGCAGGCCAAGTTTGGGTAACTCAAACAAAG,-0.442,-0.634,-0.575,-0.304,-0.8,-0.339,-0.414,-0.541,-0.687,-0.687,0.555,0.362,-0.71,-1.1,-0.788,-0.378,-0.687,-0.383,-0.573,0.143
TCCTGTAGATCAACAGGAGGTTAAGAAAGATCGA,-0.0851,1.1,0.0543,0.973,-0.977,1.28,-0.00253,1.25,2.01,1.49,0.771,0.245,-0.0559,0.308,0.0427,0.654,-0.17,1.02,-0.715,0.535
TCTTGTAGATGAACAGGAGGTTAAGAAAGATCGA,0.551,0.82,-0.0533,0.712,-0.35,0.923,0.119,1.32,2.89,2.02,1.53,0.277,0.804,0.789,0.0799,0.598,-0.154,0.883,0.212,0.279
GCTTACGGGTTAAAGGTTATAGCATGAATAGAAT,4.76,4.09,0.422,4.17,0.397,5.9,8.86,7.5,6.81,8.18,1.96,4,0.8,1.12,1.78,4.18,0.49,6.08,1.07,2.31
GATACAGGGTCAGCTCGAGGCCAGAGTATGGAAA,4.59,2.87,-0.199,2.4,-0.786,4.56,3.36,3.21,0.631,2.06,1.36,2.36,-0.23,-0.691,1.54,3.47,-0.0374,3.66,-0.0976,4.12
CGAACTAGGTCATGCAGGACAGTGAATACATTGA,3.87,2.17,0.149,1.88,-0.2,4.66,7.65,6.21,3.69,5.66,8.05,8.18,3.1,1.2,1.1,1.34,0.687,1.97,0.243,3.92
TGAATGAGGTTAAAGCTCAGGGAACGTGGCGTCG,2.94,1.92,-0.466,0.894,-0.222,3.6,2.86,4,2.09,3.82,2.25,2.59,-0.0715,0.871,0.0932,1.07,-0.806,1.84,-0.696,1.78
ATCGAAAGGTCGGAGGTGAGTATACCCACCCGAA,2.56,2.13,-0.237,1.67,0.308,3.57,2.78,3.13,1.04,2.13,-0.278,1.78,1.11,0.559,1.66,1.87,0.241,2.79,0.0274,3.28
TTACCAAGGTGAGCTGGGGTCGTTGATCCAACTC,0.996,0.819,-0.542,1.37,-0.609,2.37,0.431,1.19,-0.099,0.415,0.928,2.07,-0.594,-0.348,0.0514,4.52,0.268,2.72,-0.868,1.55
ATCGAAAGGTCGATGTGAGTATAGAGAAAGGGAA,3.06,2.82,-0.178,2,0.549,3.35,1.66,1.77,1.02,1.33,0.226,1.15,1.83,0.629,0.753,1.77,0.123,2.36,0.145,3.26
GCTACTGGGGCAAAGCAGGTTACCATAAGGTTGG,0.552,0.174,-0.316,0.4,-0.276,2.24,2.37,2.63,0.398,1.52,6.4,5.54,0.032,-0.0829,0.182,0.319,-0.456,0.495,-0.534,1.12
TCCATTAGTTGAAGGGCAACCGACGAGTCCGTTT,1.27,1.35,0.397,1.23,0.255,1.18,0.134,2.23,3.64,3.02,2.37,0.637,0.0905,0.783,1.13,1.16,0.683,0.989,0.466,1.86
GCGACTGGGGCATCAGCAGGTTACTATAACTTAA,0.0216,-0.0377,-0.448,0.689,-0.343,1.27,0.884,1.05,-0.238,0.594,4.13,3.05,-0.371,-0.562,-0.0326,-0.0216,-0.178,0.369,-0.337,0.825
ACTATTAGTTGAGCCGAGGGCAACCGATAGGTTG,0.981,0.0811,-0.117,-0.118,0.161,0.302,0.401,-0.167,-0.144,-0.0304,-0.387,0.273,0.194,-0.123,-0.122,1.43,0.308,0.433,0.387,1.21
TGAATGGGGTTAAAGATCAGGGAACGTGGCGTCG,5.11,3.48,0.361,4.01,3.3,5.61,6.88,7.24,5.21,7.51,2.89,3.96,1.84,2.48,2.38,3.45,1.64,5,1.66,2.43
CCTAGTCGGTCAAGGTCACACACGCTATAGGTAC,4.93,4.51,2.64,3.94,1.16,4.61,4.76,4.67,2.13,3.88,4.58,5.27,0.742,0.895,3.81,4.4,1.97,4.9,2.62,4.51
TCTTGTAGATCAAAGGTTAAGATAGCCGAAGCCT,1.76,2.11,0.243,2.23,0.104,4.83,8.74,8.06,8.48,9.71,2.14,4.36,0.743,0.848,2.49,2.29,-0.253,3.37,0.787,1.98
CAAACTAGGTTACAGAGGTCAAAGTCCGTGCGTA,6.15,6.43,7.09,5.72,2.18,5.82,7.94,7.19,5.19,6.82,7.75,7.64,1.98,1.29,4.38,6.32,7.32,7.03,2.06,4.44
TCATATAGGTAGTACAGGTGAAAGTCGGCATCTA,1.11,1.01,0.38,0.84,0.0864,1.2,0.65,2.23,3.57,3.13,2.26,1.52,1.27,1.09,1.08,0.715,0.204,1.16,1.16,0.562
AGAATGAGGTTTCCAAAGATCAGGGAAACGCTTG,-0.506,-0.535,-0.424,-0.463,-0.489,-0.139,0.377,-0.265,-0.17,-0.215,0.298,-0.0805,0.256,0.153,-0.417,-0.387,-0.601,-0.144,-0.745,-0.151
TAGCCTAGGTCATTCAGGGGCCAGTAGAGAAAGC,4.49,3.73,0.592,3.1,1.16,3.64,1.7,2.31,0.562,1.53,1.64,2.66,-0.415,-0.024,1.83,2.21,-0.162,3.33,0.0247,3.88
CGAACTCGGTCAGAACAGGACAGTGAAGGATGAT,0.127,0.0151,0.0405,-0.32,-0.669,0.415,0.904,0.142,0.197,0.033,1.72,1.11,-0.0702,0.48,0.274,-0.108,-0.225,0.713,-0.378,1.55
CTCGAAAGGTCGGTTGGGGTGAGTATACGGATAA,3.34,2.38,0.622,2.86,1.41,3.38,0.807,1.47,0.13,0.958,0.404,1.47,0.0444,1.01,1.6,3.44,0.962,2.76,0.684,3.31
GTACCAAGGTGCATAGGTCGTTGATGAGTAGGCG,0.192,0.486,0.209,-0.189,-0.908,1.3,1.21,1.88,0.013,1.15,-0.499,0.0785,-0.485,-0.265,0.243,0.269,-0.124,1.1,-0.294,0.748
TCATATAGGTAAAATGTGAAAGTCGGTGTGGTAA,0.975,0.902,0.119,0.595,0.134,2.27,3.1,4.54,4.42,4.95,4.79,2.51,0.236,0.643,0.891,0.357,0.248,0.634,0.307,0.176
CAGACTGGGGCATAAGGTTACCATAAGCCAGCCC,0.722,2.35,-0.275,1.27,-0.727,2.55,3.37,3.96,2.09,3.72,4,4.18,-0.272,-0.433,0.704,0.652,-0.537,1.59,-0.341,1.66
TTGAGTAGGTTAGTCGGGGCATTCAGCCAACATA,0.205,0.325,0.413,0.932,0.285,1.11,0.307,0.997,0.398,0.742,3.52,3.36,0.385,0.257,0.88,0.618,0.715,0.545,0.987,0.733
GACACAGGGTCAAGGCCAGAGTACGCGTATTGAT,6.96,4.02,-0.483,3.38,-0.662,5.47,5.53,5.57,1.65,4.01,2.25,3.61,0.42,-0.363,1.5,3.91,0.315,4.77,0.257,4.41
